Data published in ChEMBL document CHEMBL3988442, “University of Dundee, Small-Polar-MMV Screening Library” (2021).
Hit rate of the full screen: of about 48,000 compounds, about 13,000 (27%) showed an effect of 50% or more. This is one part of the list.

The compounds below were run on Wolbachia pipientis (assay: Anti-Wolbachia Cell-Based Screen). Details: 5 µM.
Format: functional
Design: scale not given: in the data most compounds retested in dose-response had high values

Row | Structure (SMILES) | Percent Effect
1 | O=C(CS(=O)(=O)Cc1cc(Cl)c2c(c1)OCO2)N1CCCC1 | 112.9%
2 | CC(C)Nc1ncccc1C(=O)NCc1cnc(N(C)C)n1C | 23.22%
3 | CN(CC1=CCCN(Cc2cccc(C#N)c2)C1)C(=O)c1ccco1 | 6.358%
4 | NCC1CCN(c2cnn(CCCn3cccn3)c(=O)c2)CC1 | 3.68%
5 | COc1ccccc1C1(CNc2cn[nH]c(=O)c2Cl)CCOCC1 | -1.761%
6 | Cc1ccc(C(=O)NCCS(=O)(=O)Cc2ccccc2)c(C)c1 | 5.407%
7 | CCCc1ccc(CN2CCN(C(=O)CC(C)C)[C@@H]3CS(=O)(=O)C[C@@H]32)o1 | -2.422%
8 | COc1ccc2cccc(CC(=O)NCCCc3n[nH]c(C)n3)c2c1 | -4.195%
9 | O=c1c2ccccc2ncn1Cc1cc(C2CC2)[nH]n1 | 98.49%
10 | CN1CCC(N(C)C(=O)c2cnn(-c3ccccc3Br)c2N)CC1 | 112.2%
11 | CC(C)c1nc(C(=O)NCCn2ccnc2)nn1-c1cccc(F)c1 | 0.4969%
12 | CCc1cnc(N2CC3(CCN(S(=O)(=O)C4CC4)C3)C2)nc1 | -6.098%
13 | N#Cc1ccccc1OCCN1CCC(C(=O)N2CCOCC2)CC1 | -3.937%
14 | Cc1nc(CN2C(=O)C[C@H]3[C@H]2CCN3C2CCOC2)cs1.O=C(O)C(F)(F)F (stereo partly specified) | 104.4%
15 | CC(NC1CCN(CCS(C)(=O)=O)CC1)c1ccc(Cl)cc1 (stereo unspecified) | -9.034%
16 | Cc1cccc(CC(=O)NC2CCN(C(=O)NC(C)(C)C)CC2)c1 | 5.736%
17 | Cc1ccc(CNC(C)c2ccc(N3CCN(C)CC3)c(F)c2)o1.Cl (stereo unspecified) | -9.969%
18 | CCN(CC)c1ccc(NC(=O)NCC2CCOC2)cn1 (stereo unspecified) | 10.55%
19 | CCN1CCN(C2CCN(Cc3nnc(C(C)(C)C)o3)CC2)C1=O | -3.577%
20 | Cc1cscc1C(=O)Nc1cc(CSCCO)ccn1 | -31.68%
21 | COc1cc(S(=O)(=O)N2CCc3ccc(F)cc32)cc(C(=O)O)c1OC | -3.468%
22 | CNc1nccnc1C1CN(Cc2ccc(OCC(=O)O)cc2)CCO1 (stereo unspecified) | 142.7%
23 | CN(C)S(=O)(=O)c1ccc(CNC(=O)c2cn3c(n2)CNCC3)cc1 | -2.346%
24 | CC(=O)NCCC(=O)Nc1cccc(N2CCN(CC3CC3)CC2)c1 | 8.668%
25 | O=C(CN1CCSCC1c1ccccc1)N1CCOCC1 (stereo unspecified) | -10.11%
26 | NC(=O)c1cncc(-n2ccc(-c3cnccn3)n2)c1 | -26.19%

Row | Structure (SMILES) | Percent Effect
27 | Cc1ccc(C(O)CNC(=O)CCCc2ccccn2)o1 (stereo unspecified) | -12.57%
28 | O=C(O)C(F)(F)F.c1cc(CN2Cc3nnn(CC4CC4)c3C(COCC3CC3)C2)co1 (stereo unspecified) | 1.787%
29 | CCN(CC)C(=O)c1ccc(-n2ncc(C#N)c2N)cc1 | 113.8%
30 | Cc1cc(N2CCC(C(=O)O)(n3ccc(C(C)(C)C)n3)CC2)nc(N)n1 | -17.81%
31 | COCC(=O)N1C[C@H]2CCC[C@@]2(COC)C1 | 91.12%
32 | CN1CCN(C(=O)CCc2cc(Br)cs2)CC1 | -6.424%
33 | O=C(Nc1cnn(CC(=O)N2CCCCO2)c1)c1ccccn1 | -7.331%
34 | CC(NCc1ccncc1)c1ccc(N2CCN(C)CC2)c(F)c1.Cl (stereo unspecified) | 1.312%
35 | CCN1CCO[C@@H]2CN(C(=O)c3cocn3)C[C@@H]2C1.O=C(O)C(F)(F)F | -9.016%
36 | CNc1nc(N2CCN(C)C(CCO)C2)nc2c1CCC2 (stereo unspecified) | -12.86%
37 | CCn1cc(CN2CCCC3(CCC(=O)N(CCC(C)C)C3)C2)cn1 (stereo unspecified) | -5.478%
38 | Cc1ccsc1C(=O)N1CC2CC1(C(=O)NCC1CC1)C2 | -19.62%
39 | COc1ccc(NC(=O)CSc2ccc3nncn3n2)c(OC)c1 | 116.1%
40 | CCOc1ncccc1-c1cc2c(cc1C(N)=O)OCO2 | 2.212%
41 | CCn1c(C)nnc1CN(C)C1CCN(CCc2cccs2)C1 (stereo unspecified) | -15.8%
42 | CCn1cc(S(=O)(=O)Nc2nc3c(s2)CC(C)CC3)cn1 (stereo unspecified) | 98.13%
43 | NC(=O)N1C[C@@H]2CN(C(=O)c3ccco3)C[C@@H]2C1 | -28.89%
44 | CCCS(=O)(=O)N1C[C@@H](Oc2ncccc2F)[C@H]2OCCC[C@H]21.O=C(O)C(F)(F)F | 117.2%
45 | Cc1nn(C)c(N(C)C)c1CNC(C)COc1ccc(F)cc1F (stereo unspecified) | 105.9%
46 | CCCS(=O)(=O)N1CCC2(CC1)CN(CC1CCOC1)c1ccccc12.O=C(O)C(F)(F)F (stereo unspecified) | 105.4%
47 | Fc1cccc(CNc2cncc(-n3cccn3)n2)c1 | 9.755%
48 | Cc1cc(C(F)F)nn1C(C)C(=O)NCc1nccn1C (stereo unspecified) | 129.1%
49 | Cc1cc(NCCO)nc(N2CCC(Cc3ccccc3)CC2)c1C#N.O=C(O)C(=O)O | -4.494%
50 | Cc1cc(C(=O)N2CCN(C(=O)Cc3ccccn3)CC2)c(C)s1 | 2.124%
51 | O=C(c1cccnc1)N1CCC(Oc2cccc(C(F)(F)F)c2)CC1 | 6.335%
